Assay outcomes deposited in PubChem BioAssay by National Center for Advancing Translational Sciences (NCATS).
TGFb SMAD3 inh – qHTS for Inhibitors of TGF-b; HepG2 CAGA-GFP TGF-b/SMAD3 reporter, GFP fluorescence, 18 h; TGF-beta stimulated, 500 pg/mL final; Potency, µM (titrated, usually from 46.1 µM), inactives show at the top dose activity, negative = inhibition, actives largely listed as inhibitors; 410,000 tested, 1.2% active; further: on the % scale 0 is the no-effect control and ±100 the full control effect; nearly all actives have a fitted effect of over 65% in size
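GFP signal (ex488/em500-530) from TGF-beta-stimulated HEPG2 CAGA-GFP cells, 500 pg/mL final, 18 h at 37 degrees C in DMEM plus 1% FBS, normalized to unstimulated and DMSO-stimulated controls.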
HepG2 viability – qHTS for Inhibitors of TGF-b: Cytotox Counterscreen. 410,000 tested, 0.76% active. AID 588856, 2011. HepG2 CAGA-GFP viability, ATP luminescence, 18 h. Potency, µM (doses to about 46.1 µM), for inactives: at the top dose activity change, negative = cytotoxicity, actives largely listed as cytotoxic
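HepG2 CAGA-GFP cells (1000/well, DMEM with 1% FBS) received compound, then TGF-beta at 500 pg/mL final, and were incubated 18 hours at 37 degrees C. Viability was read by CellTiter-Glo luminescence. Media-only wells were set as complete cell-killing and DMSO as no toxicity.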
ATXN2 expr inh – Primary qHTS for Inhibitors of ATXN expression; Potency, µM (titrated, usually from 57 µM), for the others: at the top dose activity change, negative = inhibition, actives largely listed as inhibitors; AID 1745845, 2022; 360,000 tested, 0.72% active; HEK-293 ATXN2-luciferase reporter, luminescence, 24 h; further: on the % scale 0 is the no-effect control and ±100 the full control effect; nearly all actives have a fitted effect of over 55% in size
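qHTS (up to 57 uM final) was run with 24 h compound exposure of reporter cells at 37 °C. Each well was multiplexed: SteadyGlo luminescence measured ATXN2-luciferase expression after a fluorogenic Gly-Phe-AFC viability readout (25 uM final).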
VP16 counter – VP16 counterscreen qHTS for inhibitors of ROR gamma transcriptional activity; Drosophila S2 Gal4-VP16 UAS-luciferase, luminescence, 20 h; Potency, µM (series often up to 53.6 µM), for inactives: at the top dose activity, negative = inhibition, usual class: inhibitors; 310,000 tested, 3.5% active; AID 2546, 2010;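 further: Gal4-VP16 expression switched on by copper sulfate through the metallothionein promoter; on the % scale 0 is the no-effect control and ±100 the full control effect; nearly all actives have a fitted effect of over 50% in size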
RORgamma inh – qHTS for inhibitors of ROR gamma transcriptional activity; AID 2551, 2010; 310,000 tested, 5.4% active; Potency, µM (series often up to 53.6 µM), for the others: at the highest dose activity change, negative = inhibition, usual class: inhibitors; Drosophila S2 Gal4-RORgamma UAS-luciferase reporter, 20 h; further: on the % scale 0 is the no-effect control and ±100 the full control effect; nearly all actives have a fitted effect of over 60% in size
Target sequence (P51450 whole entry, looked up, the tested form may be a part): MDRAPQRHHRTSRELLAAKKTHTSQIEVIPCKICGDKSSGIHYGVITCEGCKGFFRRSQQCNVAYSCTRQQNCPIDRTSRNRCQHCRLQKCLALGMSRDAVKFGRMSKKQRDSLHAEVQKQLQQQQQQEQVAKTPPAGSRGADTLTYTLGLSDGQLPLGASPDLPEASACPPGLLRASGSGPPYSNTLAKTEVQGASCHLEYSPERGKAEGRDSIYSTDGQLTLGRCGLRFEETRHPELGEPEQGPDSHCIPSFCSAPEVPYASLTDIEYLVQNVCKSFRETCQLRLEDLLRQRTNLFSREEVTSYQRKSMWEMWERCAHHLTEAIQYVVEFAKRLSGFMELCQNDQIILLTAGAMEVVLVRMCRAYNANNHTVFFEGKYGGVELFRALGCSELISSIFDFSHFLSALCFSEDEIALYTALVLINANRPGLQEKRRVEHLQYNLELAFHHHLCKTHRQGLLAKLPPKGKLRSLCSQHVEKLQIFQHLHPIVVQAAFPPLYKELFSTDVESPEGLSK
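Luminescence from a UAS-regulated Photinus luciferase reporter in stably transfected Drosophila Schneider cells is measured; decreased signal marks ROR gamma inhibition. Fusion expression is induced by 700 uM copper sulfate for 20 hr.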
S2 tox – Viability Counterscreen for Primary qHTS for Inhibitors of ATXN expression | S2 cells (HEK-293 line with an ATXN2-luciferase reporter) viability, CellTiter-Fluor protease fluorescence, 24 h | 400,000 tested, 0.49% active | Potency, µM (top dose mostly 56.7 µM), usual class: cytotoxic; further: nearly all actives have a fitted effect of over 40% in size
* = called active by the depositor; i = inactive; ? = inconclusive; . = no result shown; ! = a repeat was not active. This is a sample that favours compounds with a hit; in the whole collection about 6.3% have one here. The call rests on the fitted dose curve; in most records, active means well fitted curve in the direction sought with a large enough effect; inconclusive means small, poorly fitted or top-dose-only effect, or another doubt; inactive means no such curve, though single readings can be large; an effect the other way counts as inactive or inconclusive. Potency means the concentration at half of the fitted maximal effect.

SMILES	TGFb SMAD3 inh	HepG2 viability	ATXN2 expr inh	VP16 counter	RORgamma inh	S2 tox
C(=Cc1cccnc1)c1ccncc1	-6%	4%	12%	.	.	i
O=C1c2c(O)cc(O)cc2OC(c2ccc(O)c(O)c2)C1O (stereo not drawn)	.	.	11%	-2%	8%	.
COc1ccc(CNC(=O)Cn2c(=O)n3nc(-c4ccc(OC)cc4)nc3c3ccccc32)cc1	-18%	2%	9%	.	.	i
Cc1ccc(C)c(Cn2c(O)c(N=NC(=S)Nc3ccccc3F)c3ccccc32)c1	-6%	-6%	.	?	-42%	i
COC(=O)c1ccc(NC(=S)NCC2CC2)cc1	?	-5%	.	?	11µM*	i
COC(=O)c1ccc2c(c1)C(=O)/C(=C/c1ccc(O)cc1)O2	-4%	19%	31%	1.6µM*	0.22µM*	i
Oc1c(N=NC(=S)Nc2ccccc2F)c2ccccc2n1Cc1ccc(Cl)cc1	-16%	-23%	.	-14%	4µM*	.
CSc1ccc(CCNC(=O)CCc2nnc3ccc(N4CCCCC4)nn23)cc1	?	2.8µM*	-20%	-3%	26%	i
Cc1occc1C(=O)NCCN1Cc2ccccc2OC(c2ccccc2F)C1 (stereo not drawn)	.	.	.	.	.	i
O=C(NNC1=Nc2cc([N+](=O)[O-])ccc2OC1)c1ccccc1Cl	12%	2%	-10%	-19%	1µM*	i
CC(/C=N/NC(=S)Nc1cccc(S(=O)(=O)N(C)C)c1)c1ccccc1 (stereo not drawn)	0%	9%	8%	-15%	-30%	i
Cc1ccc(C(=O)Nc2nnc(-c3ccncc3)o2)cc1	-1%	-21%	22%	5%	0%	?
O=C1c2ccccc2C(=O)N1OS(=O)(=O)c1ccc(F)cc1	-18%	0%	.	?	?	i
CCC(O)(CC)C(=O)N/N=C/c1cc(Br)cc(Br)c1O	?	-6%	?	3.2µM*	0.79µM*	i
CC(=O)Nc1cccc(C(=O)/C=C/c2ccc(F)cc2)c1	?	13µM*	?	?	13µM*	?
CN1/C(=C/C(=O)COC(=O)CN2C(=O)C3CC=CCC3C2=O)C(C)(C)c2ccccc21 (stereo not drawn)	-7%	-22%	-22%	.	.	?
COc1ccc(-c2c(C)nn(-c3ccccc3)c2N)cc1	23%	4%	70%	6%	0%	i
O=C(NCC1Cc2cccc(-c3ccccn3)c2O1)c1cnn2cccnc12 (stereo not drawn)	.	.	.	.	.	i
COc1cc(NS(=O)(=O)c2ccc(C(=O)O)cc2)c2nc(C)ccc2c1	-16%	-15%	.	.	.	.
COc1ccc(C(C)NC(=S)NCc2ccc(F)cc2)cc1 (stereo not drawn)	?	-14%	-8%	1µM*	5.6µM*	i
Cc1nn(-c2ccccc2)c2sc(C(=O)Nc3ccc(Cl)cc3Cl)cc12	.	0%	.	.	.	.
CCOC(=O)c1cnc2c(OC)cccc2c1N1CCN(c2ccc(OC)cc2)CC1	0%	6%	?	2.2µM*	-5%	i
COc1ccc(CNC(=S)Nc2cc(C)ccc2C)cc1	-32%	-37%	-7%	7.1µM*	7.9µM*	i
Cc1ccc(Cc2c(C)nc3c(-c4ccccc4)c(C)[nH]n3c2=O)cc1	?	-35%	16µM*	.	.	?
Fc1ccc(C2c3cccn3CCN2C(=S)Nc2cccc(Br)c2)cc1 (stereo not drawn)	?	-20%	?	?	8.9µM*	i
SMILES	TGFb SMAD3 inh	HepG2 viability	ATXN2 expr inh	VP16 counter	RORgamma inh	S2 tox
CC(C)CNC(=S)Nc1ccc(Oc2ccccc2)cc1	-39%	-29%	-2%	4µM*	3.5µM*	i
CN1CCN(c2ccccc2NC(=O)Cc2cn(C)c3ccccc23)CC1	2%	0%	-10%	-12%	-24%	i
O=C(Nc1cccc(O)c1)c1noc2c1CCCCC2	-8%	-48%	?	3.5µM*	11µM*	i
COC(=O)[C@H]1C[C@@H]2CC[C@@H](O)C[C@@H]2N1Cc1c(F)cccc1Cl	.	.	.	-1%	-8%	.
Cn1c(O)c(/C=N/NC(=O)c2cc3ccccc3cc2O)c2ccccc21	?	-74%	-34%	?	7.9µM*	.
O=S(=O)(/N=S1\CC=CCN1S(=O)(=O)c1ccccc1)c1ccccc1 (stereo not drawn)	?	-78%	-27%	.	.	i
Cc1ccc(C(=O)NC(=S)N2CCN(c3ccccc3F)CC2)cc1	-31%	-40%	0%	2.8µM*	0.89µM*	i
CCc1cc[n+](C2=C([O-])c3ccccc3C(=O)/C2=N\S(=O)(=O)c2cccs2)cc1	2.8µM*	3.5µM*	?	16µM*	3.5µM*	?
CCOC(=O)c1cc2c(nc1NC(=S)Nc1ccccc1)CC(C)(C)OC2	1%	10%	-9%	?	2.8µM*	i
Cc1ccc2occ(CC(=O)N(Cc3ccc(Cl)cc3)Cc3ccco3)c2c1	16µM*	-21%	-23%	.	.	i
Cc1[nH]c2ccc(Br)cc2c(=S)c1C/C=C/Cl	?	-17%	?	-17%	7.9µM*	i
Clc1nnc(N/N=C/c2ccccc2)c2ccccc12	?	-43%	56%	?	10µM*	i
COc1ccccc1C(CNC(=O)C(C)Oc1ccc(Br)cc1)N1CCCC1 (stereo not drawn)	20%	0%	-26%	.	.	?
CCOc1ccc(CNC(=O)c2ccc3c(c2)sc2nc(-c4ccc(OC)cc4)cn23)cc1	-11%	2%	.	.	.	.
CC(C)(C)c1ccc(C(=O)NC(=S)Nc2ccc(N3CCOCC3)cc2)cc1	-6%	-3%	140%	7.1µM*	4.5µM*	i
Cc1cc(OCCCCCNCCO)cc(C)c1Cl	?	11µM*	?	-5%	-37%	i
N/C(Cn1cncn1)=N\NC(=O)C(=O)Nc1ccc(Cl)cc1Cl	0%	-29%	-9%	?	10µM*	i
CCc1ccccc1NC(=O)CSc1nncn2c1cc1oc(C)cc12	?	-22%	.	.	.	.
CCCCCOc1c(Cl)cc(C(=O)N(Cc2ccc(C)o2)C2CCS(=O)(=O)C2)cc1Cl (stereo not drawn)	18µM*	-55%	?	.	.	?
Cc1ccc(S(=O)(=O)Nc2ccc(NS(=O)(=O)c3ccc(C)cc3)c3ncccc23)cc1	.	.	.	5.6µM*	5µM*	.
